Results taken from paper PMC7819943, “Rice protein-binding microarrays: a tool to detect cis-acting elements near promoter regions in rice”.
Whole data set: some 35,000 sequences, median “fluorescence intensity (a.u.)” near 10,000, cut for the highest 2% near 52,000. The sample holds the highest values, similar sequences and a random draw of the others, so the mix is not that of the screen.

What follows are sequences tested against T1, OsWOX13 (Oryza sativa, UniProt Q5QMM3 1-267) (assay: protein-binding microarray (RPBM); PBS, 2% BSA, 51.3 ng/ul salmon testes DNA, 50 uM zinc acetate, 200 nM TF, 25 C, 1 h; high values mean tight binding). Conditions: protein: recombinant; tags: N-terminal polyhistidine and DsRed monomer fusion (pET32a); label: CyDye5-dUTP incorporated in the synthesized complementary strand; 3' TTTTT single-stranded linker to array surface; dsDNA, one strand shown.
T1 sequence: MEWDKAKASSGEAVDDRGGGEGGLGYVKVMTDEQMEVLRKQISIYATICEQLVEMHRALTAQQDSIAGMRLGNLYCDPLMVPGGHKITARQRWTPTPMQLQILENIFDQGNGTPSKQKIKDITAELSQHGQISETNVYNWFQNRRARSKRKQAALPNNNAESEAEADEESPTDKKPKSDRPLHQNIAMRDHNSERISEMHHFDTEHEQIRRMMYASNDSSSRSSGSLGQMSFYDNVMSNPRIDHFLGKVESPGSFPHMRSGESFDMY
Procedure, shortened: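 The binding signal for each feature is its fluorescence intensity in arbitrary units. An Axon 4000B scanner was used to read a custom Agilent array that had been made double-stranded with Cy5-dUTP primer extension, blocked with 2% BSA, incubated at 25 °C for 1 h with 200 nM protein in PBS, 2% BSA, salmon testes DNA and 50 µM zinc acetate, and washed. The protein was an N-terminal polyhistidine–DsRed transcription factor fusion from E. coli BL21-CodonPlus, purified on Ni–NTA.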

Row | Sequence | binding signal
1 | TTTAATTTGTTCATTAAAGACCTAAGAGCTAATAAACGGACGGAGTCACCTAGTGCAG | 23100 fluorescence intensity (a.u.)
2 | TTAGTTTAATTAAATGTAACATTGAGTATATTTTGATAATCGGAGTCACCTAGTGCAG | 16700 fluorescence intensity (a.u.)
3 | ACACTAATTAGGGAGATAATCTCTCTTGTGGTGTTTGTGTCGGAGTCACCTAGTGCAG | 52300 fluorescence intensity (a.u.)
4 | AATCCTCTTAATTATTATTAGCGGTTCGTCCTATGATCTTCGGAGTCACCTAGTGCAG | 7080 fluorescence intensity (a.u.)
5 | TCTAATTTATTAGAGCGCCACATGACGGCTTGAGAGCGTTCGGAGTCACCTAGTGCAG | 19200 fluorescence intensity (a.u.)
6 | TGTGATTTATATCGTGGAAGATGATGGCTTGGCGGTATAGCGGAGTCACCTAGTGCAG | 36300 fluorescence intensity (a.u.)
7 | TTCGTGCCTTTTGTTTGATAATTTCTTCATGCTATCTTTTCGGAGTCACCTAGTGCAG | 3660 fluorescence intensity (a.u.)
8 | AAAAGGATATGATTTGAAATGGCATTAAAGTGAATAGGCCCGGAGTCACCTAGTGCAG | 4540 fluorescence intensity (a.u.)
9 | ACAAAATAAAATGATGGGCATTTTCTTCAGTTACAATTTCCGGAGTCACCTAGTGCAG | 3910 fluorescence intensity (a.u.)
10 | TCAAATAATTTCGGTCAGAAATTTCCGAAATTTTGGTAATCGGAGTCACCTAGTGCAG | 7080 fluorescence intensity (a.u.)
11 | CTCATTAATCTTGCTCATTAATCTTGCAATTAATCCAGAACGGAGTCACCTAGTGCAG | 4900 fluorescence intensity (a.u.)
12 | AGATAGATAGATAGATAGATAGATAGATAGATAGATAGATCGGAGTCACCTAGTGCAG | 55700 fluorescence intensity (a.u.)
13 | TACAATCACATTCAATTTGAAAAGAGAAGATGGCTCTTGGCGGAGTCACCTAGTGCAG | 9800 fluorescence intensity (a.u.)
14 | TGAGGAGCAATTAATGAGTTTGATGGACAGAGATAATAGCCGGAGTCACCTAGTGCAG | 9490 fluorescence intensity (a.u.)
15 | AAGCCAATTAAACAACCAGATACTCAAGTTATAACATAATCGGAGTCACCTAGTGCAG | 3700 fluorescence intensity (a.u.)
16 | TTTGGTTGGATTGGATTGGATTGGATTGGCTGCTTCCCTGCGGAGTCACCTAGTGCAG | 25000 fluorescence intensity (a.u.)
17 | TTAAATTTTCTATATAAATCTATTCAAATCTGCATAAATGCGGAGTCACCTAGTGCAG | 3870 fluorescence intensity (a.u.)
18 | CAAAATTAACTTGCGCGCCACTCTGCCTCTCAACCCTTCACGGAGTCACCTAGTGCAG | 8740 fluorescence intensity (a.u.)
19 | AATTAATTTAGCCCCTAATTAATTAGCAGCCAATCAACGGCGGAGTCACCTAGTGCAG | 54000 fluorescence intensity (a.u.)
20 | CAGTGGATGATTAATATTGATTAATTATTATAATTGTTTTCGGAGTCACCTAGTGCAG | 39500 fluorescence intensity (a.u.)
21 | GAACAATAGATTAATATATAATTAAATAAATATTAGTCAACGGAGTCACCTAGTGCAG | 25100 fluorescence intensity (a.u.)

Row | Sequence | binding signal
22 | CTGTGAATTGATTCATCTCTCACACATGGTTCTCCACTATCGGAGTCACCTAGTGCAG | 9680 fluorescence intensity (a.u.)
23 | GAAATTACATATGACAAATCCAGAATTTTGATGGAGTGGTCGGAGTCACCTAGTGCAG | 6770 fluorescence intensity (a.u.)
24 | GGTCCTAATTGACAAATCCACAGAAGTAGTACTCCAGGAGCGGAGTCACCTAGTGCAG | 53000 fluorescence intensity (a.u.)
25 | TCCTGATTTCGCCGCCACTTGTAGCATCTGCCCGTGGGGTCGGAGTCACCTAGTGCAG | 5510 fluorescence intensity (a.u.)
26 | TGTTTGGATGATTTTATGGATGATCACTTCTCTTTATTTACGGAGTCACCTAGTGCAG | 3280 fluorescence intensity (a.u.)
27 | TTGTCCATCACAATTGCTAATTAACTAAGACACCCTTCCTCGGAGTCACCTAGTGCAG | 21100 fluorescence intensity (a.u.)
28 | TTATATTGATTTTCGTATGATTTTGGACACATAAGTACCTCGGAGTCACCTAGTGCAG | 38200 fluorescence intensity (a.u.)
29 | ACTTTAATTAGTCGTGATCAATCAATCAATCTGAATCTGTCGGAGTCACCTAGTGCAG | 65100 fluorescence intensity (a.u.)
30 | CTTTAATTAATTTAACTGCCATTATTATGTACTTTCAGAGCGGAGTCACCTAGTGCAG | 63200 fluorescence intensity (a.u.)
31 | CATCCATCCAACTTAATTTGACAGCAACTCACTGCAGCTTCGGAGTCACCTAGTGCAG | 12000 fluorescence intensity (a.u.)
32 | TTCTGCTGCACCTAATTAATTAAATTTCCCCGCTATAATTCGGAGTCACCTAGTGCAG | 11300 fluorescence intensity (a.u.)
33 | GTTAACTGAATATTATATCGAAGAAAACTTGCATTTCAGACGGAGTCACCTAGTGCAG | 7980 fluorescence intensity (a.u.)
34 | GATTAGGTTAATTGAGATCTGCCTTGCTCTGCTCTGCTCGCGGAGTCACCTAGTGCAG | 21500 fluorescence intensity (a.u.)
35 | GTCTCGATATAATTATGAATTTTGAAATATATAAACCCATCGGAGTCACCTAGTGCAG | 8250 fluorescence intensity (a.u.)
36 | TGGATTAATTTCTCCTCTTCTCTTCCTCCCGTTTATAATACGGAGTCACCTAGTGCAG | 6370 fluorescence intensity (a.u.)
37 | TAGGTGATTAGTTGATTAATTAATCTTGAGCTCCTCCTAACGGAGTCACCTAGTGCAG | 58800 fluorescence intensity (a.u.)
38 | AATGATGGAGGATAATTTATATGCTAAATTATAAACTTGTCGGAGTCACCTAGTGCAG | 57700 fluorescence intensity (a.u.)
39 | GCTCTAATAATTGAATAATTTGATTTGTTTTATTTAAATCCGGAGTCACCTAGTGCAG | 30100 fluorescence intensity (a.u.)
40 | GATGATGATGGATGCGATTGACTGATGAGACGTCTGCTAACGGAGTCACCTAGTGCAG | 50300 fluorescence intensity (a.u.)
41 | CAATTGTGAAATAATTAATTAAATTATCATTAAGCCCCAACGGAGTCACCTAGTGCAG | 30300 fluorescence intensity (a.u.)
42 | GATCATTTCAGTGATTAATTTAATTGGAAAAGTAATTCAACGGAGTCACCTAGTGCAG | 6700 fluorescence intensity (a.u.)
